According to PubChem BioAssay (NCATS):
Unmarked numbers belong to inactive results. Results filed as inconclusive are left out. The source made the active and inactive calls. Unless noted, calls follow the shape of the dose curve; as a rule, active = well fitted curve in either direction with a large enough effect (not every such curve was filed as active); inconclusive = small, poorly fitted or top-dose-only effect, or another doubt; inactive = flat fitted curve, though single readings scatter.

What was measured:
[1] = AP1 Signaling Pathway (AID 357); conditions: ME-180 AP-1-bla reporter, EGF-induced, beta-lactamase ratio, 5 h; at 17.2 µM (top of the series) unless noted; also: % is scaled to controls: 0 for no effect and ±100 for the full control effect
Procedure, shortened: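 AP-1-bla ME-180 cells with beta-lactamase reporter under AP-1 response element, stimulated with EC50 EGF; compounds titrated, 5 hours at 37 degrees Celsius. CCF4 read at 460/530 nm ratio; positive and negative modulators judged by AC50.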

[2] = NFAT Signaling Pathway (AID 444); conditions: Jurkat NFAT-bla M1, carbachol, beta-lactamase ratio, 5 h; at 17.2 µM (top of the series) unless noted;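 also: carbachol stimulus at about its EC50 of 1 µM final; % is scaled to controls: 0 for no effect and ±100 for the full control effect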
Procedure, shortened: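 Jurkat cells with NFAT-driven β-lactamase reporter and co-expressed M1 receptor, stimulated with carbachol (final 1 uM, ~EC50), compound titration, 5 h at 37 °C. CCF4 loaded 1 h at RT; 460/530 nm ratio gave %activity and AC50.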

[3] = Stat Signaling Pathway (AID 446); conditions: ME-180 SIE beta-lactamase reporter, IL-6 stimulated, 5 h; at 17.2 µM (top of the series) unless noted;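 also: ME-180 cervical cancer cells given 40 pM IL-6 alongside compound; SIE-controlled beta-lactamase reporter measured as 460/530 nm FRET emission ratio; % is scaled to controls: 0 for no effect and ±100 for the full control effect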
Procedure, shortened: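 Screening format detects activators and inhibitors alike: ME-180 SIE-bla cells stimulated at 40 pM IL-6 for 5 hrs with compound, then dual-emission beta-lactamase read at 405 nm excitation.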

[4] = biological target: Glucocorticoid receptor (Homo sapiens) (UniProt P04150); assay: GR-GFP Redistribution (AID 450;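 active = compounds whose dose series gives a full or clear partial fitted curve of increased nuclear translocation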; also: potency is read from the fitted curve at half-maximal effect)
Glucocorticoid receptor (Homo sapiens), sequence (P04150 whole entry, looked up, the tested form may be a part): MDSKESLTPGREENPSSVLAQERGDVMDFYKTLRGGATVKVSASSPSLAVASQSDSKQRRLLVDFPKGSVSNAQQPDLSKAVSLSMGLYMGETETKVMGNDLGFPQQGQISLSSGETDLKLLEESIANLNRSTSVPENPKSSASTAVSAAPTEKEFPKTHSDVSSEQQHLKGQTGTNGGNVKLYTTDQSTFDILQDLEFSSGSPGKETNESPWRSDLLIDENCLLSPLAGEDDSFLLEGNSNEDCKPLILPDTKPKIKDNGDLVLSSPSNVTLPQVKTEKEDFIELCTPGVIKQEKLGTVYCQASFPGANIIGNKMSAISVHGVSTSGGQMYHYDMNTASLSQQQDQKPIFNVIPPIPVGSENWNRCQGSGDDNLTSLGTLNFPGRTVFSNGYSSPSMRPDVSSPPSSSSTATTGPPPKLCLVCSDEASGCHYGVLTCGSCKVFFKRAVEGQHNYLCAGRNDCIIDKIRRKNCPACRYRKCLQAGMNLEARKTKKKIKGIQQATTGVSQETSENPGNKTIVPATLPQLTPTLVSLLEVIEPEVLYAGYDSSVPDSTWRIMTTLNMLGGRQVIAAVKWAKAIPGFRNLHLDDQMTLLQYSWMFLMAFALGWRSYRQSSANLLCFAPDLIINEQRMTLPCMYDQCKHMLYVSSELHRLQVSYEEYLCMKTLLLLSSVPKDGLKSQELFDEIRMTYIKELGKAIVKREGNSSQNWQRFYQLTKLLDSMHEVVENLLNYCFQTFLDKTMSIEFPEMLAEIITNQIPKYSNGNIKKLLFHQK

[5] = biological target: Glucocorticoid receptor (Homo sapiens) (UniProt P04150); assay: GR-EFC Redistribution (AID 451; calls by dose curve; also: potency is read from the fitted curve at half-maximal effect); conditions: CHO-K1 GR-EFC translocation, beta-gal luminescence, 2 h
Procedure, shortened: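 CHO-K1 cells expressing nuclear EA and GR-ED fragments of b-gal; compounds titrated up to 46 uM final, 2 h at 37 C. GR nuclear translocation read as complemented b-gal luminescence after 1 h RT detection.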

[6] = biological target: Mitogen-activated protein kinase 10 (Mus musculus) (UniProt Q61831); assay: JNK3 AlphaScreen Assay (AID 530);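 also: kinase came from lysate of stimulated human HepG2 cells; signal reports phosphorylation of biotinylated GST-cJun 1-79 at Ser73 with 10 µM ATP; % is scaled to controls: 0 for no effect and ±100 for the full control effect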
Procedure, shortened: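 Pre-activated (IL-1β/TNFα) JNK3 in HepG2 lysates phosphorylates biotin-GST-cJun(1-79), 10 uM ATP; anti-phospho-cJun(Ser73) AlphaScreen read at room temperature, pH 7.6 Tris buffer. Compounds pre-incubated 15 min as titrations.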

[7] = biological target: 3',5'-cyclic-AMP phosphodiesterase 4B (Homo sapiens) (UniProt Q07343); assay: qHTS Assay for Inhibitors of PDE-IV (AID 607; active = well fitted activation curve with a large enough effect in the main read-out, with a control signal flat, not every such curve was filed as active; also: % of control where 0% means no effect)
3',5'-cyclic-AMP phosphodiesterase 4B (Homo sapiens), sequence (Q07343 whole entry, looked up): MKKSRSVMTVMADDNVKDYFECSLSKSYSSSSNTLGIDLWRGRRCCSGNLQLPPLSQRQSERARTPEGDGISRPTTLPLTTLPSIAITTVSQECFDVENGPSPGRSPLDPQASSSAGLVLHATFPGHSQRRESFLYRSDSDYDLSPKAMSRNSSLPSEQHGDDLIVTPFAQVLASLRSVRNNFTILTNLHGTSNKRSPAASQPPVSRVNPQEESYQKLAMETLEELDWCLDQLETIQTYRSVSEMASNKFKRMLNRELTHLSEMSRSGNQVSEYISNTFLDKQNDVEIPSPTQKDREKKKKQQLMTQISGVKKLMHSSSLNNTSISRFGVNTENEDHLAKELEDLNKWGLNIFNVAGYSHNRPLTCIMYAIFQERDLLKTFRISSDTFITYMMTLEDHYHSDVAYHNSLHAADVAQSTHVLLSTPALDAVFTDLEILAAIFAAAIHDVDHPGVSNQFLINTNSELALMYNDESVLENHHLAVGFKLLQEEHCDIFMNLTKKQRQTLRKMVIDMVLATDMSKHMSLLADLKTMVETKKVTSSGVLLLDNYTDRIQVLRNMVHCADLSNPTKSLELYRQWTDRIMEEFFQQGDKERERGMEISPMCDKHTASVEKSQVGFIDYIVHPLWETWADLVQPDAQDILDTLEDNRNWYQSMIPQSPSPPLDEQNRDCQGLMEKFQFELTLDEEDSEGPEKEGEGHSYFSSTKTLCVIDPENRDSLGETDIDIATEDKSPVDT
Procedure, shortened: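 The readout is membrane depolarisation from a cAMP-sensing CNG channel, detected with a potential dye at ex 535/em 590. Cells were HEK293-derived (endogenous PDE-IV) at 1000 cells/well, titrated up to 22.9 uM final.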

Row | SMILES | activity change, negative = inhibition [1] | activity change, negative = inhibition [2] | activity, negative = inhibition [3] | Potency [4] | Potency [5] [µM] | activity change, negative = inhibition [6] | Potency [7]
1 | COc1ccc(C(=O)/C=C/Nc2cccc(C)n2)cc1OC | -16.3% | 22.7% | 0.139% | > 20.6 µM |  |  | 
2 | CCOC(=O)c1[nH]c2ccccc2c1NC(=O)CCN1CCN(C(=O)OCC)CC1 | -2.19% | 1.86% | -0.665% | > 20.6 µM |  |  | 
3 | O=C(C1=C(O)C(=O)N(c2ncccn2)C1c1cccc(Cl)c1)c1ccco1 (centres undefined) | -4.37% | 22.6% | -6.45% | > 20.6 µM |  |  | 
4 | COc1ccccc1N1CCN(C(=O)c2c(C)cc(=O)oc2C)CC1 | 10.3% | -1.71% | 6.24% | > 20.6 µM |  |  | 
5 | CC(NC(=O)NCCCC(=O)O)(C(F)(F)F)C(F)(F)F | 1.88% | -1.55% | 1.17% | > 20.6 µM |  |  | 
6 | CN(C1CCS(=O)(=O)C1)S(=O)(=O)c1cccc2nsnc12 (centres undefined) | -3.76% | 18.9% | 1.43% | > 20.6 µM |  |  | 
7 | O=C1CC(c2ccccc2)n2nc(N3C(=O)c4ccccc4C3=O)nc2N1 (centres undefined) | 0.103% | -10.6% | -7.82% | > 20.6 µM |  |  | 
8 | CC(C)(C)NCC(=O)c1c[nH]c2ccccc12 | 9.26% | -0.153% | 14.8% | > 20.6 µM |  |  | 
9 | Cc1ccc(C(=O)/C=C/Nc2ccccn2)cc1 | 11% | 23.5% | -4.63% | > 20.6 µM |  |  | 
10 | O=C(Nc1ncn[nH]1)c1c(Cl)ccc(Cl)c1Cl | 13.1% | 1.62% | -0.714% | > 20.6 µM |  |  | 
11 | CN(C)c1nc2n(c(=S)n1)CCS2 | 11.5% | 3.88% | -7.31% | > 20.6 µM |  |  | 
12 | C=C(C)CSc1nc(N)c2c3c(sc2n1)CCC3 | -27.1% | -3.51% | 4.14% | > 20.6 µM |  |  | 
13 | CC1(C)Cc2c(C#N)c(NCCN3CCOCC3)nc(-c3ccco3)c2CO1 | -12.2% | 5.08% | -0.141% | > 20.6 µM |  |  | 
14 | CC1CN(C2CCN(S(=O)(=O)c3ccccc3)CC2)CC(C)O1 (centres undefined) | 2.07% | -20.4% | 2.46% | > 20.6 µM |  |  | 
15 | N#Cc1nc(COc2ccccc2F)oc1NCCCn1ccnc1 | -26.4% | -21.7% | 5.2% | > 20.6 µM |  |  | 
16 | CC1(C)Cc2c(c(-c3ccccc3Cl)[nH]c(=O)c2C#N)CO1 | 13% | -5.06% | 2.62% | > 20.6 µM |  |  | 
17 | C=C(C)Cn1c(-c2ccc(OC)cc2)nc2ccccc21 | -23.2% | 3.93% | 5.37% | > 20.6 µM |  |  | 
18 | CC1CCc2cc(F)cc3c(O)c(C(=O)NCC4CCCO4)c(=O)n1c23 (centres undefined) | -6.28% | -19.9% | 1.8% | > 20.6 µM |  |  | 
19 | O=C1c2ccccc2C(=O)N1c1ncccn1 | 6.61% | -3.61% | 9.87% | > 20.6 µM |  |  | 
20 | CCCCOC(=O)CSC1=C(C#N)C(c2ccccc2OC)C(C#N)C(=O)N1 (centres undefined) | -23.2% | 20.9% | -14% | > 20.6 µM |  |  | 
21 | O=C1CCC(=O)N1CNc1ccccn1 | 10.7% | -7.64% | 15.6% | > 20.6 µM |  |  | 
22 | O=C(c1ccc(=O)oc1)N1CCN(c2ccc(F)cc2)CC1 | 2.08% | -11.6% | -4.16% | > 20.6 µM |  |  | 
23 | O=C1CC(NCc2ccncc2)C(=O)N1c1ccc(Cl)cc1 (centres undefined) | -15.8% | 13.2% | -1.32% | > 20.6 µM |  |  | 
24 | CCCCCCCC(=O)OCC(=O)[C@@]1(O)CC[C@H]2[C@@H]3CCC4=CC(=O)CC[C@]4(C)[C@H]3[C@@H](O)C[C@@]21C | -9.61% | -28.6% | 7.91% | 0.00571 µM (active) |  |  | 
25 | COC(=O)CSc1nnc2n(-c3ccc(OC)cc3)c(=O)c3c4c(sc3n12)CCCCC4 | -16% | -18.9% | 5.65% | > 20.6 µM |  |  | 
26 | CC(=O)[C@@]1(O)CC[C@H]2[C@@H]3CCC4=CC(=O)CC[C@]4(C)[C@H]3[C@@H](O)C[C@@]21C | 3.13% | -20.8% | 4.29% | 0.0133 µM (active) |  |  | 
27 | CC(=O)C1(C)OC(N)=C(C#N)C(c2ccccc2)C1(C#N)C#N (centres undefined) | 13.9% | -28.6% | -4.54% | > 20.6 µM |  |  | 
28 | CCCCn1c(C)cc2cc(O)ccc21 | -15.1% | -5.83% | -8.99% | > 20.6 µM |  |  | 
29 | Nc1cc(S(N)(=O)=O)ccc1SSc1ccc(S(N)(=O)=O)cc1N | 19.2% [at 7.69 µM] | -0.508% [at 7.69 µM] | -1.82% [at 7.69 µM] | > 46 µM | > 9.22 | -4.44% [at 11.4 µM] | inactive
